In article PMC8384837, “Expanding the binding specificity for RNA recognition by a PUF domain”:
Substitutions are numbered along the chain they refer to.

Tests used:
Experiment in all cases: yeast three-hybrid, YBZ-1, SC-Leu-His + 0.5 mM 3-AT, 4 days
Details in all cases: tags: N-Gal4 AD-HA kept; label: inside an RPR1-promoter hybrid RNA with tandem MS2 sites; ssRNA
[1] = molecular target: PUM1 PUF domain R4-RHV (Homo sapiens, UniProt Q14671 828-1176, N971R;Q975V)
How it was run: (§1)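 Pumilio-1 PUF domain libraries, randomized at the three base-contacting residues of each repeat, were co-expressed with matching RNA elements from a centromeric plasmid in strain YBZ-1, which carries a LexA–MS2 coat fusion and a HIS3 reporter. Transformants grew for four days on SC-Leu (input) or on SC-Leu-His + 0.5 mM 3-AT (selection), and the repeat regions were PCR-amplified and Illumina-sequenced. The interaction score is the log change in variant frequency from input to selection. That logarithm is base 2, with a pseudocount of 1 where a variant was absent.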

[2] = molecular target: PUM1 PUF domain R4-FGS (Homo sapiens, UniProt Q14671 828-1176, N971F;H972G;Q975S)
How it was run: as §1

[3] = molecular target: PUM1 PUF domain R5-LWG (Homo sapiens, UniProt Q14671 828-1176, C1007L;R1008W;Q1011G)
How it was run: as §1

[4] = molecular target: PUM1 PUF domain R7-RVI (Homo sapiens, UniProt Q14671 828-1176, S1079R;N1080V;E1083I)
How it was run: as §1

[5] = molecular target: T1, PUM1 PUF domain R6-MWE (Homo sapiens, UniProt Q14671 828-1176, N1043M;Y1044W;Q1047E)
T1 sequence: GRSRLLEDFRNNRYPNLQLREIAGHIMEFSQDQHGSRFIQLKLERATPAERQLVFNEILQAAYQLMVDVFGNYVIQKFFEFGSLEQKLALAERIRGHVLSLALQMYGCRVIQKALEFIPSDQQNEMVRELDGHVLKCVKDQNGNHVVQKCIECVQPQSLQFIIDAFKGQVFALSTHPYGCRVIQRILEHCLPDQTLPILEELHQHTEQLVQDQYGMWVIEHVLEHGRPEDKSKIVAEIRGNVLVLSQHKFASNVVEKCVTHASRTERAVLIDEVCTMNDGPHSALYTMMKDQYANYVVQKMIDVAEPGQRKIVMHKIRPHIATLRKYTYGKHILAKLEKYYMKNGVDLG
How it was run: as §1

[6] = molecular target: PUM1 PUF domain R3-FSE (Homo sapiens, UniProt Q14671 828-1176, C935F;R936S;Q939E)
How it was run: as §1

[7] = molecular target: PUM1 PUF domain R3-MWS (Homo sapiens, UniProt Q14671 828-1176, C935M;R936W;Q939S)
How it was run: as §1

[8] = molecular target: T2, PUM1 PUF domain R6-CYL (Homo sapiens, UniProt Q14671 828-1176, N1043C;Q1047L)
T2 sequence: T1 sequence with M216C, W217Y, E220L
How it was run: as §1

[9] = molecular target: PUM1 PUF domain R8-YWK (Homo sapiens, UniProt Q14671 828-1176, N1122Y;Y1123W;Q1126K)
How it was run: as §1

[10] = molecular target: PUM1 PUF domain R1-RGQ (Homo sapiens, UniProt Q14671 828-1176, S863R;R864G)
How it was run: as §1

GGCUAGAACUAGUGGAUCCCCCGGCGCCCGGCGGCUCGAGCCCGGGUAAGUGUACAUAGUCUGCAUGCCGCCGGGCGCCAUGCCUGCAGGUCGACUCUAGAAAACAUG
binding signal [1]: 2.18 log2 enrichment (interaction score)
binding signal [2]: 2.32 log2 enrichment (interaction score)

GGCUAGAACUAGUGGAUCCCCCGGCGCCCGGCGGCUCGAGCCCGGGUAAGUGUAAAUAGUCUGCAUGCCGCCGGGCGCCAUGCCUGCAGGUCGACUCUAGAAAACAUG
binding signal [3]: 2.19 log2 enrichment (interaction score)
binding signal [1]: 2.5 log2 enrichment (interaction score)
binding signal [2]: 0.95 log2 enrichment (interaction score)

GGCUAGAACUAGUGGAUCCCCCGGCGCCCGGCGGCUCGAGCCCGGGUAAGUUUAAAUAGUCUGCAUGCCGCCGGGCGCCAUGCCUGCAGGUCGACUCUAGAAAACAUG
binding signal [4]: 2.39 log2 enrichment (interaction score)

GGCUAGAACUAGUGGAUCCCCCGGCGCCCGGCGGCUCGAGCCCGGGUAAGUGGAAAUAGUCUGCAUGCCGCCGGGCGCCAUGCCUGCAGGUCGACUCUAGAAAACAUG
binding signal [5]: 4.52 log2 enrichment (interaction score)

GGCUAGAACUAGUGGAUCCCCCGGCGCCCGGCGGCUCGAGCCCGGGUAAGUGUAAGUAGUCUGCAUGCCGCCGGGCGCCAUGCCUGCAGGUCGACUCUAGAAAACAUG
binding signal [6]: 3.22 log2 enrichment (interaction score)
binding signal [7]: 5.62 log2 enrichment (interaction score)

GGCUAGAACUAGUGGAUCCCCCGGCGCCCGGCGGCUCGAGCCCGGGUAAGUGUUAAUAGUCUGCAUGCCGCCGGGCGCCAUGCCUGCAGGUCGACUCUAGAAAACAUG
binding signal [3]: 3.88 log2 enrichment (interaction score)

GGCUAGAACUAGUGGAUCCCCCGGCGCCCGGCGGCUCGAGCCCGGGUAAGUGUAUAUAGUCUGCAUGCCGCCGGGCGCCAUGCCUGCAGGUCGACUCUAGAAAACAUG
binding signal [1]: 4.8 log2 enrichment (interaction score)
binding signal [2]: 2.78 log2 enrichment (interaction score)

GGCUAGAACUAGUGGAUCCCCCGGCGCCCGGCGGCUCGAGCCCGGGUAAGUGAAAAUAGUCUGCAUGCCGCCGGGCGCCAUGCCUGCAGGUCGACUCUAGAAAACAUG
binding signal [8]: 5.18 log2 enrichment (interaction score)

GGCUAGAACUAGUGGAUCCCCCGGCGCCCGGCGGCUCGAGCCCGGGUAAGCGUAAAUAGUCUGCAUGCCGCCGGGCGCCAUGCCUGCAGGUCGACUCUAGAAAACAUG
binding signal [9]: 2.04 log2 enrichment (interaction score)

GGCUAGAACUAGUGGAUCCCCCGGCGCCCGGCGGCUCGAGCCCGGGUAAGUGUAAAUUGUCUGCAUGCCGCCGGGCGCCAUGCCUGCAGGUCGACUCUAGAAAACAUG
binding signal [10]: 2.29 log2 enrichment (interaction score)
